# Reference: PubChem BioAssay (NCATS)
# Inconclusive results are not listed. Unmarked numbers belong to inactive results. Calls come from the whole dose curve; as a rule, active = well fitted cell-killing curve with a large enough effect; inconclusive = small, poorly fitted or top-dose-only effect, or effect the other way; inactive = no such curve, though single readings can be large or run the other way.
# Assay: MultiTox-Fluor Cytotoxicity Assay - LYMP1-002 - Dead Cells (AID 960);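 note: cells exposed to compound for 16 h at 37 °C; 0% = DMSO and 100% = tetraoctylammonium bromide; nearly all actives have a fitted effect of over 60% in size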
# Conditions: LYMP1-002 lymphoblastoid cells, dead-cell protease fluorescence; series mostly up to 46.1 µM; cytotoxicity (dead cells): at the top concentration
# Source text: NIH Chemical Genomics Center [NCGC]
# NIH Molecular Libraries Screening Centers Network [MLSCN]
# National Institutes of Environmental Health Sciences [NIEHS]
# National Toxicology Program [NTP]
# We have developed a 1536-well cell-based assay for quantitative high throughput screening (qHTS) against a number of cell lines to determine in vitro cytotoxicity of small molecules. This particular assay uses a human lymphoblastoid cell line (LYMP1-002) purchased from Coriell Institute.
# NCGC Assay Protocol Summary:
# The MultiTox-Fluor Cytotoxicity Assay (Promega) is a homogeneous method to simultaneously measure the relative number of live and dead cells in culture by detecting changes in cell membrane integrity. There are two fluorogenic peptide substrates in the assay reagent. Viable cells are determined when the cell-permeant substrate (GF-AFC) enters the cell and is cleaved by protease from live cells resulting in liberated fluorophore. This live-cell protease activity restricted to viable cells is proportional to cell number. The dead cells are determined by using fluorogenic cell-impermeant peptide substrate (bis-AAF-R110) which cleaved by dead cell proteases leaking from damaged cell membrane.
# Using the MultiTox-Fluor Cytotoxicity Assay, the relative number of dead cells was measured in the lymphoblastoid cell line with complete culture medium following compound treatment for 16 hours. The assay was performed in opaque black Kalypsys 1536-well plates. In the screen, tetraoctylammonium bromide was used as positive control. Library compounds were measured for their ability to cause acute toxicity in the cell line, as reflected by an increase in dead cell protease activity, in a concentration-dependent manner. Data were normalized to the controls for basal activity (DMSO only) and 100% stimulation (15 uM tetraoctylammonium bromide). AC50 values were determined from concentration-response data modeled with the standard Hill equation.
# qHTS protocol for MultiTox-Fluor Cytotoxicity assay
# [Step] [Parameter] [Value] [Description]
# 1. Reagent; 5 uL; 2500 lymphoblastoid cells/well
# 2. Time; 5 hr; 37 C incubation
# 4. Controls; 23 nL; Tetraoctylammonium bromide 6.4pM to 92 uM
# 5. Time; 16 hr; 37 C incubation
# 6. Reagent; 5 uL; MuliTox-Fluor Assay reagent
# 7. Time; 60 min; Room Temperature
# 8. Detection; dead-cell fluorescence (Ex/Em=485/520); EnVision plate reader
# Keywords: cytotoxicity, lymphoblastoid cell line, fluorescence, NTPHTS, NTPHTS_NCGC, NIEHS, EPA, DSSTox, MLSMR, MLSCN, NIH Roadmap, qHTS, NCGC
row,Compound,cytotoxicity (dead cells) [%]
1,ClC(Cl)Br,20.6
2,Nc1ccc(Oc2ccc(N)cc2)cc1,12.4
3,[N-]=[N+]=[N-],1.59
4,O=NN1CCCCC1,-4.8
5,CCOP(=S)(OCC)Oc1nc(Cl)c(Cl)cc1Cl,-10.6
6,Nc1ccc([N+](=O)[O-])cc1[N+](=O)[O-],6.51
7,Nc1ccccc1-c1ccccc1,19.1
8,O=C(O)c1cc(Cl)ccc1Cl,10.5
9,CCC(Cl)[N+](=O)[O-] (stereo not given),-15.6
10,Nc1cc(Cl)cc(Cl)c1,-1.28
11,c1ccc(OCC2CO2)cc1 (stereo not given),21.3
12,O=[N+]([O-])c1ccc(O)c([N+](=O)[O-])c1,22.6
13,Clc1cccc(Cl)c1Cl,-14.4
14,CCN(CC)N=O,-0.225
15,CC(C)CON=O,29.1
16,O=[N+]([O-])c1cccc2c([N+](=O)[O-])cccc12,16
17,C=CC(=O)OCC(C)C,15.9
18,CNC(=O)O/N=C/C(C)(C)S(C)=O (stereo not given),10.5
19,CCCCC(=O)Cl,21.5
20,C=COC(C)=O,-0.109

row,Compound,cytotoxicity (dead cells) [%]
1,Oc1c(Cl)cccc1Cl,21.9
2,N#CCCC#N,27.1
3,N#CCBr,29
4,CC(C)(OOC(C)(C)c1ccccc1)c1ccccc1,-1.22
5,Clc1ccc(Cl)c(Cl)c1,8.15
6,Cl/C=C/Cl,-8.33
7,OCCCCO,13.2
8,COP(=S)(OC)SCn1nnc2ccccc2c1=O,13.8
9,Clc1ccccc1,33.9
10,CCCCC(CC)COC(=O)c1ccc(C(=O)OCC(CC)CCCC)c(C(=O)OCC(CC)CCCC)c1 (stereo not given),11.6
11,ClC(Cl)C(Cl)Cl,13.7
12,CCCCOC(=O)c1ccccc1N,7.46
13,CC(C#N)CCC#N (stereo not given),-2.03
14,Nc1ccc([N+](=O)[O-])cc1N,11.4
15,CCCBr,23.6
16,O=[N+]([O-])CCO,-21.5
17,CCCC[N+](=O)[O-],-19.9
18,Nc1ccc(-c2ccc(N)cc2)cc1,11.5
19,CC(=O)[O-].CC(=O)[O-].CC(=O)[O-].[Cr+3],7.97
20,N#C/C=C/C#N,-1.74
